A number with no mark means an inactive call. The source made the active and inactive calls. No rule for the calls is given here. Positions of bridges follow the written chain, without caps; N, C: chain ends. Non-standard residues stand in square brackets, D forms with d. Residues, ends and D or L forms follow the SMILES beside them. ξ: configuration not given here. *: point of attachment. ξDab(CH2SO3H) = NC(CCNCS(=O)(=O)O)C(=O)O; Heptanoyl(6-Me) = CC(C)CCCCC(=O)*; Dab = NCC[CH](N)C(=O)O
System: Aerobactin synthetase IucA (Klebsiella pneumoniae hvKP1)
Experiment: Biochemical IucA enzyme inhibition primary screen of the Spectrum library (AID 1346200);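 also: 100% = wells without compound and 0% = wells lacking enzyme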
Conditions: malachite green pyrophosphate, A620, at 8 µM, stronger effect = lower value

Compound | activity remaining
CC(=O)O[C@H]1CC[C@@]2(C)C(C[C@H](OC(C)=O)[C@@]3(C)C4=CC(=O)OC(c5ccoc5)[C@]4(C)CCC23)C1(C)C (stereo partly specified) | 119%
CCCCN1CCCCC1C(=O)Nc1c(C)cccc1C (stereo unspecified) | 103%
CC12CC[C@H](CC1=O)C2(C)C | 104%
NS(=O)(=O)c1cc2c(cc1C(F)(F)F)NCNS2(=O)=O | 107%
COc1cc(O)ccc1C(C)=O | 124%
COc1c(CC(=O)c2cc3c(cc2O)OC(C)(C)C(O)C3)ccc2c1C=CC(C)(C)O2 (stereo unspecified) | 96.2%
Cc1ccc(S(=O)(=O)NC(=O)NN2CC3CCCC3C2)cc1 (stereo unspecified) | 121%
CC(=O)S[C@@H]1CC2=CC(=O)CC[C@]2(C)[C@H]2CC[C@@]3(C)[C@@H](CC[C@@]34CCC(=O)O4)C12 (stereo partly specified) | 106%
CCC(C)C1NC(=O)C(CCNCS(=O)(=O)O)NC(=O)C(NC(=O)C(CCNCS(=O)(=O)O)NC(=O)C(NC(=O)C(CCNCS(=O)(=O)O)NC(=O)CCCCC(C)C)C(C)O)CCNC(=O)C(C(C)O)NC(=O)C(CCNCS(=O)(=O)O)NC(=O)C(CCNCS(=O)(=O)O)NC(=O)C(C(C)CC)NC1=O (stereo unspecified) ({Heptanoyl(6-Me)}-[ξDab(CH2SO3H)]T[ξDab(CH2SO3H)][Dab][ξDab(CH2SO3H)]II[ξDab(CH2SO3H)][ξDab(CH2SO3H)]T; lactam 4-C; configuration not given here) | 120%
COC(=O)C1=CO[C@@H](C)[C@@H]2CN3CC[C@@]4(C(=O)Nc5ccccc54)[C@H]3CC12 (stereo partly specified) | 101%
O=C(O)[C@@H](S)[C@@H](S)C(=O)O | 49.3% (active)
CS(=O)(=O)CCCCN=C=S | 101%
NCC1CCCCC1CC(=O)O (stereo unspecified) | 98.9%
COCCc1ccc(OCC(O)CNC(C)C)cc1 (stereo unspecified) | 113%
NC(N)=NCCN1CCCCCCC1 | 104%
CC(=O)Oc1ccccc1C(=O)Oc1ccccc1C(=O)O | 97.5%
Nc1c2ccccc2nc2ccccc12 (tested in a mixture with another compound) | 112%
O=c1ccn([C@@H]2O[C@H](COP(=O)(O)OP(=O)(O)OP(=O)(O)O)[C@@H](O)[C@H]2O)c(=O)[nH]1 | 98%
COc1cc(C(=O)N2CCOCC2)cc(OC)c1OC | 111%
Oc1ccc2c(c1)OCC1(O)Cc3cc(O)c(O)cc3C21 (stereo unspecified) | 91.6%
COc1ccc(-c2coc3c(O)c(OC)ccc3c2=O)cc1 | 115%
C[C@H]1[C@H](C)CC[C@]2(C(=O)O)CC[C@]3(C)C(=CCC4[C@@]5(C)C[C@@H](O)[C@H](O)[C@@](C)(CO)C5CC[C@]43C)[C@H]12 (stereo partly specified) | 102%
Nc1nc2ncc(CNc3ccc(C(=O)N[C@@H](CCC(=O)O)C(=O)O)cc3)nc2c(=O)[nH]1 | 91.3%
NC[C@H]1O[C@H](O[C@H]2C(O[C@@H]3O[C@H](CO)[C@@H](O)[C@H]3O)[C@@H](O)[C@H](N)C[C@@H]2N)[C@H](N)[C@@H](O)[C@@H]1O (stereo partly specified) | 123%
COc1cc(OC)c2ccc(=O)oc2c1 | 112%
NC(Cn1ccc(=O)c(O)c1)C(=O)O (stereo unspecified) | 118%

Reference: PubChem BioAssay
